This passage reports INHIBITION results from ChEMBL document CHEMBL4513216, “Probing the Open Global Health Chemical Diversity Library for Multistage-Active Starting Points for Next-Generation Antimalarials” (ACS Infect Dis, 2020).

Among all 65,000 compounds or so, about 2,100 (3.2%) showed an effect of 50% or more. The median lay at about -52%. Shown is part of a subset that was picked to be rich in strong results.

For this assay, the system named is Plasmodium falciparum. The assay can be described thus: Screen against P. falciparum Asexual Blood Stage (ABS), at 5uM. It is filed as functional, Dd2. The settings on record: tested at 5 uM.
With `CC(C)c1noc(CN(Cc2cccnc2)C2CN3CCC2CC3)n1` (centres undefined), the INHIBITION is on record as -90.3%. The same measure for `O=C(c1cc(F)cc(F)c1)N1C[C@H]2CNC[C@H]2C1`: 1.31%. The same measure for `N#Cc1cccc(S(=O)(=O)Nc2c(F)cccc2N2CCCC2)c1`: 74.1%. Consider `Cc1cc(C(=O)NCC(=O)N2CCOCC2)nn1C(C)(C)C`, for which the INHIBITION is -113%. Turning to `CN(C)CCN1CCC2[C@@H]1CCN2Cc1ccc2c(c1)OCO2` (some centres undefined), the INHIBITION is recorded as 72.5%. Turning to `Cc1noc(CN2CC=C(c3c[nH]c4ncccc34)CC2)n1`, the INHIBITION is -31.2%. `COc1cc(N2CC[C@@H]3[C@@H](CC2)OCCN3CC2CC2)ncn1`: the INHIBITION is given as -53.8%. The result for `Fc1cnc(N2CCO[C@H]3CN(CC4CCCC4)C[C@H]32)nc1` reads 25.4%; that for `COc1ccc(Cl)cc1CC(=O)N1CCN(CC(C)O)CC1` (centres undefined), -132%. The same measure for `CC(C)c1ncc(Cl)c(C(=O)N2CCCN3CCCC3C2)n1` (centres undefined): -79%. The same measure for `COc1ncccc1CN1C[C@H]2CCN(C(C)C)C[C@H]2C1`: 9.06%.

For `Cc1noc(C)c1CN1C[C@H]2CN(Cc3cccc(F)c3)C[C@H]2C1`, the INHIBITION was 55.4%.

With `CNc1cc(C)nc(N2C[C@H](C3CC3)[C@@H](N)C2)n1`, the INHIBITION is on record as 88.3%. Regarding `CC(C)n1[nH]c(=O)c2c1NC(=O)CSC2c1ccc(OCC(N)=O)cc1` (centres undefined), the INHIBITION came out at -43.5%.

For `C[C@@H]1CN(Cc2ccsc2)C[C@]12CCN(Cc1cccnc1)C2=O`, the INHIBITION is on record as -45.2%.

On to `Cc1nc2c(c(NCc3ccc(-c4ccccn4)s3)n1)CCNCC2`, for which the INHIBITION is recorded as 73.6%. The same measure for `Cc1csc([C@H]2C[C@H]3CN(Cc4cc(C)on4)CC[C@@H]3O2)n1`: -109%; for `Cc1cc(N2CCCC(O)(CN(C)C)C2)c2cc3c(cc2n1)OCO3` (centres undefined): 80.2%.

On to `COCCN1CCC12CCN(C(=O)Cc1cccs1)C2` (centres undefined), for which the INHIBITION is reported as -9.04%.

Take `CC(C)c1nc(C2CCCNC2)no1` (centres undefined): the INHIBITION is -62.1%.

On to `CN1CCCC2(CCN(C(=O)c3ccncc3)C2)C1` (centres undefined), for which the INHIBITION was -62%. The result for `CCC1CCCCN1CCc1ccncc1` (centres undefined) reads -81.4%; that for `O=C(NC[C@H]1C[C@@H]2CCN1C[C@@H]2CN1CCCCC1)c1ccco1`, -92.2%; that for `CN(c1ncccc1C#N)C1CCN(Cc2ccncc2)CC1`, -82.3%. Turning to `Cc1ccc(CNC2CCN(CCc3ccncc3)CC2)cc1C`, the INHIBITION was 86.9%.

On to `COCC1CC2(CCNCC2)CN1c1ncccn1` (centres undefined), for which the INHIBITION is given as -33.8%. The same measure for `Cc1nc(CN2CCCC2Cn2ccnc2C(C)C)nc2ccccc12` (centres undefined): 77.3%. As for `COc1ncccc1CN1C[C@@H]2COC[C@]2(CNS(C)(=O)=O)C1`, the INHIBITION was -44.2%. The same measure for `CC(C)n1[nH]c(=O)c2c1NC(=O)CSC2c1cccc(OCC(N)=O)c1` (centres undefined): -96.5%.
